Laboratory results reported in PubChem BioAssay AID1159580 (chemical genetic matrix, 2015).
Among all 5,500 compounds or so, about 2,000 (36%) were called active. Not shown: some 18% with an inconclusive outcome. Cut-off read from the data, not from the text of the source: active = normalized growth mostly below about 0.91 (no sharp cut-off); inconclusive = no clear call, values can overlap the other calls; inactive = mostly above about 0.92. The list shows a part of the results.

Test: chemical genetic growth profiling, strain panel (AID 1159580);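 note: tested at 20 µM; growth read once vehicle control cultures reached saturation at 30 °C; 1 = growth at the plate median or of vehicle wells; lower values mean less growth of the strain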
Settings: S. cerevisiae deletion strains, growth OD
[1] = locus YHR030C, strain SLT2, hits give low values
[2] = locus YHR079C, strain IRE1, hits give low values
[3] = locus YJL095W, strain BCK1, hits give low values
[4] = locus YJR066W, strain TOR1, hits give low values
[5] = locus YLR113W, strain HOG1, hits give low values
[6] = locus YNL183C, strain NPR1, hits give low values
[7] = locus YOR231W, strain MKK1, hits give low values
[8] = locus YPL256C, strain CLN2, hits give low values

Measured: normalized growth

CCN(CC)CCNC(C(=O)OCCC(C)C)c1ccccc1 (stereo not drawn)
inactive: [1] 0.984 | [2] 0.986 | [3] 0.979 | [4] 0.913 | [5] 1.03 | [6] 0.916 | [7] 0.978 | [8] 0.964

Nc1ccc([As](=O)(O)O)cc1
inactive: locus YAL021C, strain ccr4, hits give low values 1 | locus YAL026C, strain drs2, hits give low values 1.02 | locus YAL030W, strain snc1, hits give low values 1 | locus YBL061C, strain skt5, hits give low values 1.01 | locus YBR009C, strain hhf1, hits give low values 1.02 | locus YBR023C, strain chs3, hits give low values 1.02 | locus YBR171W, strain sec66, hits give low values 0.997 | locus YBR231C, strain swc5, hits give low values 1.01 | locus YBR279W, strain paf1, hits give low values 1 | locus YCL011C, strain gbp2, hits give low values 1 | locus YCL016C, strain dcc1, hits give low values 1.01 | locus YCL061C, strain MRC1, hits give low values 1 | locus YCL069W, strain vba3, hits give low values 1.01 | locus YCR088W, strain abp1, hits give low values 1.01 | locus YDL005C, strain med2, hits give low values 0.996 | locus YDL040C, strain nat1, hits give low values 1.01 | locus YDR001C, strain nth1, hits give low values 0.992 | locus YDR069C, strain doa4, hits give low values 1.01 | locus YDR137W, strain rgp1, hits give low values 0.994 | locus YDR159W, strain sac3, hits give low values 1.02 | locus YDR195W, strain ref2 0.993 | locus YDR297W, strain sur2, hits give low values 0.999 | locus YDR334W, strain swr1, hits give low values 1.01 | locus YDR335W, strain msn5, hits give low values 0.995 | locus YDR392W, strain spt3, hits give low values 1.01 | locus YEL003W, strain gim4, hits give low values 0.996 | locus YEL037C, strain rad23, hits give low values 0.997 | locus YEL061C, strain CIN8 (second series), hits give low values 0.997 | locus YER015W, strain faa2, hits give low values 0.999 | locus YER016W, strain bim1, hits give low values 1 | locus YER111C, strain swi4, hits give low values 1 | locus YER155C, strain BEM2 (second series), hits give low values 1.03 | locus YFR010W, strain ubp6, hits give low values 1 | locus YGL167C, strain pmr1, hits give low values 0.997 | locus YGL173C, strain kem1, hits give low values 1.01 | locus YGL227W, strain vid30, hits give low values 0.998 | locus YGL240W, strain doc1, hits give low values 1.01 | locus YGL253W, strain hxk2, hits give low values 1 | locus YHR013C, strain ard1, hits give low values 1.03 | locus YHR027C, strain rpn1, hits give low values 1 | [1] 1 | [2] 0.984 | locus YHR142W, strain chs7, hits give low values 1.02 | locus YJL092W, strain hpr5, hits give low values 1.01 | locus YJL095W, strain BCK1 (second series), hits give low values 1 | [3] 0.971 | locus YJL115W, strain asf1, hits give low values 1.01 | locus YJL129C, strain trk1, hits give low values 1 | locus YJL154C, strain vps35, hits give low values 1 | locus YJL164C, strain tpk1, hits give low values 1.01 | locus YJL166W, strain qcr8, hits give low values 0.998 | locus YJL187C, strain SWE1, hits give low values 1 | [4] 0.966 | locus YKL160W, strain elf1, hits give low values 1 | locus YKR026C, strain gcn3, hits give low values 0.997 | locus YKR091W, strain srl3, hits give low values 1.01 | locus YLL001W, strain dnm1, hits give low values 1.01 | locus YLL026W, hits give low values 1.01 | locus YLL041C, strain sdh2, hits give low values 1.01 | locus YLR027C, strain aat2, hits give low values 1 | [5] 0.965 | locus YLR221C, strain rsa3, hits give low values 1.01 | locus YLR258W, strain gsy2, hits give low values 1.01 | locus YLR262C, strain YPT6 (second series), hits give low values 1 | locus YLR320W, strain mms22, hits give low values 0.999 | locus YLR342W, strain FKS1, hits give low values 1.01 | locus YLR357W, strain rsc2, hits give low values 1.01 | locus YLR370C, strain arc18, hits give low values 1 | locus YLR384C, strain iki3, hits give low values 1 | locus YML120C, strain ndi1, hits give low values 0.997 | locus YMR058W, strain fet3, hits give low values 1 | locus YMR125W, strain sto1, hits give low values 1 | locus YMR129W, hits give low values 1 | locus YMR205C, strain PFK2, hits give low values 1.04 | locus YMR231W, strain pep5, hits give low values 1 | locus YNL071W, strain lat1, hits give low values 1 | [6] 0.968 | locus YNL209W, strain ssb2, hits give low values 0.999 | locus YNL248C, strain rpa49, hits give low values 0.992 | locus YNL322C, strain KRE1 (second series), hits give low values 1.01 | locus YNR049C, strain mso1, hits give low values 1 | locus YOR001W, strain rrp6, hits give low values 1 | locus YOR070C, strain gyp1, hits give low values 1.01 | locus YOR080W, strain dia2, hits give low values 1.01 | locus YOR083W, strain WHI5, hits give low values 1 | locus YOR106W, strain vam3, hits give low values 1.03 | [7] 1.01 | locus YOR265W, strain rbl2, hits give low values 0.996 | locus YOR270C, strain vph1, hits give low values 1.06 | locus YOR290C, strain snf2, hits give low values 1 | locus YPL051W, strain arl3, hits give low values 1.01 | locus YPL078C, strain atp4, hits give low values 0.996 | locus YPL106C, strain sse1, hits give low values 0.996 | locus YPL240C, strain hsp82, hits give low values 1 | [8] 1.02
